Results filed as inconclusive are left out. A structure can be active in one record and inactive in another. Calls of active or inactive are those of the source. How the source made its calls, unless noted: active means hit-call score of the fitted dose curve at least 0.9, where 1 is the maximum; inactive means score below 0.9.

Experiment [1] is described as follows: BSK_BT_PBMCCytotoxicity: PBMC Cytotoxicity Assessment in the BioMAP Diversity Plus: BT Assay (AID 2284225).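 Further: PBMC viability measured by Alamar Blue dye reduction fluorescence.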 The note with it: primary human B cells with PBMC. The procedure, abridged:
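PBMC (75,000/well) pretreated with compound 1 h, then activated with SEB and TSST-1 (20 ng/mL each final), incubated 90 h; Alamar Blue added 6 h, fluorescence read at 546/580 nm. Fitted relative to DMSO.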

Read-out in experiment [2]: Secreted IgG (sIgG), gene 3500
Briefly: BSK_BT_sIgG: BioMAP Diversity Plus: BT Assay for Secreted IgG (sIgG) Biomarker Activity (AID 2284226). The note with it: primary human B cells with PBMC. The procedure, abridged: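 Human B cell plus PBMC co-culture; secreted IgG measured by ELISA 24 h after chemical dosing. Response fitted in positive direction relative to DMSO baseline.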

Experiment [3] in a line: BSK_BT_Bcell_Proliferation: Viability Assessment in the BioMAP Diversity Plus: BT Assay for B cell Proliferation (AID 2284227). The note with it: primary human B cells with PBMC. The procedure, abridged: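 Using a human primary B cell–PBMC co-culture, the assay measures total protein by sulforhodamine B absorbance as a gauge of proliferation after 72 h. Analysis followed the positive fitting direction with DMSO as baseline.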

Read-out in experiment [4]: Interleukin 6 (IL6), IL6 (gene 3569)
As to the kind of experiment: BSK_BT_xIL6: BioMAP Diversity Plus: BT Assay for Interleukin 6 (IL6) Biomarker Activity (AID 2284228). The note with it: primary human B cells with PBMC. The procedure, abridged: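 Chemical added to human B cell/PBMC co-culture → 24 h → supernatant IL-6 by Luminex xMAP → fit vs DMSO baseline, upward direction.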

Read-out in experiment [5]: Interleukin 17A (IL17A), IL17A (gene 3605)
As to the kind of experiment: BSK_BT_xIL17A: BioMAP Diversity Plus: BT Assay for Interleukin 17A (IL17A) Biomarker Activity (AID 2284229). The note with it: primary human B cells with PBMC. The method, boiled down:
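Chemicals were added to a human B cell and PBMC co-culture. After 24 h, secreted IL-17A was measured with Luminex xMAP. Curves were fitted in the positive direction, with DMSO wells as baseline.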

Read-out in experiment [6]: Tumor necrosis factor (Homo sapiens) (UniProt P01375)
Briefly: BSK_BT_xTNFa: BioMAP Diversity Plus: BT Assay for Tumor necrosis factor alpha (TNF-alpha) Biomarker Activity (AID 2284230). The note with it: primary human B cells with PBMC. The procedure, abridged:
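Endpoint derived in the positive direction versus DMSO vehicle. Cells: B cells together with PBMC, exposed 24 h before TNF-alpha in the medium was read on the Luminex xMAP platform.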

The nature of experiment [7]: IUF_NPC1b_proliferation_BrdU_72hr: Leibniz Research Institute for Environmental Medicine (IUF) 72-hour Neural Progenitor Cell Bromodeoxyuridine (BrdU) Proliferation Assay (NPC1b) (AID 2284207). The method, boiled down: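 hNPC spheres (primary, GW 16-19 fetal cortex), single sphere/well, EGF+FGF medium; 72 h compound, no renewal; BrdU pulse last 16 h; luminescent ELISA; activity vs DMSO baseline; growth-factor withdrawal as positive control.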

Experiment [8] can be described thus: IUF_NPC1a_proliferation_area_72hr: Leibniz Research Institute for Environmental Medicine (IUF) 72-hour Neural Progenitor Cell Proliferation Area Assay (NPC1a) (AID 2284208). The procedure, abridged:
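Proliferation is scored as sphere area gain in primary human fetal neural progenitors treated for 72 h in EGF/FGF-containing medium. Viability, LDH and BrdU readouts come from the same wells.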

Experiment [9] can be described thus: IUF_NPC1_viability_72hr: Viability Assessment at 72 hours in the Leibniz Research Institute for Environmental Medicine (IUF) Neural Progenitor Cell Proliferation Assay (NPC1) (AID 2284209). The procedure, abridged: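 Single spheres (0.25-0.35 mm) of human fetal cortex-derived neural progenitor cells were grown in proliferation medium with EGF and FGF at 37C and 5% CO2. They were exposed for 72 h without renewal, and viability was read by alamar blue resorufin fluorescence.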

The nature of experiment [10]: CCTE_Mundy_HCI_Cortical_Synap_Neur_Matur_NeuriteSpotCountPerNeuriteLength: CCTE's Synaptogenesis and Neurite Maturation Assay in rat cortical cells for Neurite Spot Count per Neurite Length, Mundy Lab (AID 2284210). The procedure, abridged:
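Rat primary cortical cultures, glia arrested with AraC at DIV 5, were dosed with media change at DIV 7 and fixed at DIV 12. Synaptophysin puncta per MAP2-labelled neurite length were quantified by high-content imaging versus DMSO.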

Experiment [11] is described as follows: CCTE_Mundy_HCI_Cortical_Synap_Neur_Matur_BPCount: CCTE's Synaptogenesis and Neurite Maturation Assay in rat cortical cells for Branch Point Count, Mundy Lab (AID 2284211). The method, boiled down: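 Rat primary cortical cultures, AraC added DIV 5; chemicals dosed DIV 7 through DIV 12. Fixed cells stained for MAP2, synaptophysin and Hoechst; neurite branch points counted by automated high-content imaging, fitted relative to DMSO.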

Experiment [12] is described as follows: CCTE_Mundy_HCI_Cortical_NOG_NeuriteCount: CCTE's Neurite Outgrowth Assay in rat cortical cells for Neurite Count, Mundy Lab (AID 2284212).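 Further: cells fixed about two days after chemical exposure began.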 The procedure, abridged: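 Neurite number per cell from high-content imaging of betaIII-tubulin immunostaining, with Hoechst nuclear counterstain.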
Experiment [13] can be described thus: CCTE_Mundy_HCI_Cortical_NOG_NeuriteLength: CCTE's Neurite Outgrowth Assay in rat cortical cells for Neurite Length, Mundy Lab (AID 2284213). The method, boiled down:
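Neurite length was read by high-content imaging of βIII-tubulin-labelled neurites in rat primary cortical cultures. Activity was fitted relative to DMSO.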

Experiment [14] in a line: CCTE_Mundy_HCI_Cortical_Synap_Neur_Matur_NeuriteLength: CCTE's Synaptogenesis and Neurite Maturation Assay in rat cortical cells for Neurite Length, Mundy Lab (AID 2284214). The method, boiled down: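 Rat primary cortical cultures, AraC added DIV 5, dosed DIV 7 through DIV 12 […]. Fixed, MAP2/synaptophysin immunostained with Hoechst; neurite length by high-content imaging, fitted in positive direction versus DMSO.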

A short description of experiment [15]: CCTE_Mundy_HCI_Cortical_Synap_Neur_Matur_NeuriteSpotCountPerNeuron: CCTE's Synaptogenesis and Neurite Maturation Assay in rat cortical cells for Neurite Spot Count per Neuron Count, Mundy Lab (AID 2284215). The procedure, abridged:
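Synapse density is scored as synaptophysin spots along neurites per neuron in fixed rat cortical neurons, measured at DIV 12 after chemical dosing at DIV 7. DMSO is the negative control and activity baseline.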

A short description of experiment [16]: CCTE_Mundy_HCI_Cortical_Synap_Neur_Matur_SynapseCount: CCTE's Synaptogenesis and Neurite Maturation Assay in rat cortical cells for Synapse Count, Mundy Lab (AID 2284218). The procedure, abridged:
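Rat primary cortical cultures, AraC at DIV 5, chemical dosing DIV 7 to DIV 12 (288.33 h). Fixed cells stained for MAP2, synaptophysin and Hoechst; synapses per neuron counted by high-content imaging, loss of signal versus DMSO.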

The nature of experiment [17]: CCTE_Mundy_HCI_Cortical_Synap_Neur_Matur_NeuriteCount: CCTE's Synaptogenesis and Neurite Maturation Assay in rat cortical cells for Neurite Count, Mundy Lab (AID 2284222).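 On outcome: exposure from day 7 to day 12 in vitro with readout at day 12.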 The procedure, abridged: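 In this multiplexed morphology readout, rat primary cortical neurons are fixed at DIV 12 following dosing at DIV 7 and stained for MAP2, synaptophysin and nuclei. High-content image analysis yields neurite count.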

The nature of experiment [18]: CCTE_Mundy_HCI_Cortical_Synap_Neur_Matur_CellBodySpotCount: CCTE's Synaptogenesis and Neurite Maturation Assay in rat cortical cells for Cell Body Spot Count, Mundy Lab (AID 2284223). The procedure, abridged: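 Synapse number at neuronal cell bodies was quantified as synaptophysin puncta per neuron in rat cortical cultures exposed from DIV 7 to DIV 12. Values were normalised to DMSO.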

Experiment [19] in a line: CCTE_Mundy_HCI_hNP1_Pro_ResponderAvgInten: CCTE's Proliferation Assay in human neuroprogenitor cells, Mundy Lab (AID 2284224; active means hit-call score of the fitted dose curve at least 0.9, where 1 is the maximum;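 further: human neural progenitor cells hNP1 derived from WA09 embryonic stem cells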). The method, boiled down: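 Human neuroprogenitors (hNP1, WA09 lineage) receive test chemical after 40 to 44 hours of attachment. A four-hour BrdU pulse begins twenty hours later, followed by fixation and high content imaging; signal is referenced to DMSO controls.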

The nature of experiment [20]: TAMU_PeakParms_SingleDonor1434_Chronotropy: Texas A&M University (TAMU) 1.5-hr Human Induced Pluripotent Stem Cell (iPSC)-derived Cardiomyocytes Calcium (Ca+2) Flux Assay for Cardiotoxicity: Chronotropy (changes in peak frequency) (AID 2284217). The note with it: actives raise or lower the signal. The procedure, abridged: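 Using fluorescent Ca2+ flux, average beats per second are measured in human iPSC-derived cardiomyocytes treated 90 min (0.5% DMSO vehicle, 0.2–100 uM). Non-beating data points are removed; activity is modeled in both directions relative to DMSO controls.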

Tumor necrosis factor (Homo sapiens), sequence (P01375 whole entry, looked up): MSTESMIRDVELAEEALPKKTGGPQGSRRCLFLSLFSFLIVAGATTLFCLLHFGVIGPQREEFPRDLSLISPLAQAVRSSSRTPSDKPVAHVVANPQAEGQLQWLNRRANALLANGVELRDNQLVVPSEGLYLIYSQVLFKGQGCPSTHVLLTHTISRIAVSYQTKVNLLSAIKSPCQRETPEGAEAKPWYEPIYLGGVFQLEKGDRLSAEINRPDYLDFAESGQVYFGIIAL

In the case of `CC1(C)[C@H](C=C(Cl)Cl)[C@H]1C(=O)OCc1cccc(Oc2ccccc2)c1`, the outcome in experiment [1], in experiment [2], in [3], in [4], in [5] and in experiment [6] was inactive.

As for `CC(C)Cc1ccc(C(C)C(=O)O)cc1` (stereo unspecified), the call in experiment [7], in experiment [8], in experiment [9], in experiment [10], in [11] and in [12] was inactive. Moreover, the outcome in experiment [13], in experiment [14], in experiment [15], in experiment [16], in experiment [17] and in experiment [18] was inactive. Besides, the compound was classed as inactive in [19], in experiment [1], in experiment [2], in experiment [3], in [4] and in [5]. Also, the result in experiment [6] was inactive.

Take `CCOC(=O)C=Cc1ccccc1`: the result in experiment [1], in experiment [2], in experiment [3], in experiment [4], in [5] and in [6] was inactive.

Regarding `COc1ccccc1NC(=O)CC(C)=O`, the outcome in experiment [1], in experiment [2], in [3], in experiment [4], in experiment [5] and in experiment [6] was inactive.

For the compound `N[C@@H](CCC(=O)O)C(=O)O`, the compound was called inactive in experiment [7], in experiment [8], in experiment [9], in experiment [10], in [11] and in [12]. Besides, the compound was called inactive in experiment [13], in experiment [14], in experiment [15], in [16], in experiment [17] and in experiment [18].

As for `CNC(=C[N+](=O)[O-])NCCSCc1ccc(CN(C)C)o1`, the outcome in [20] was inactive.

For `Nc1ccc(N)c([N+](=O)[O-])c1`, the outcome in [2], in experiment [3], in experiment [4], in experiment [5] and in [6] was inactive.

For `OCCN1CCOCC1`, the result in experiment [1], in experiment [2], in [3], in experiment [4], in [5] and in [6] was inactive.

As for `O=S1(=O)CC(Cl)(Cl)C(Cl)(Cl)C1`, the concentration at half-maximal activity (AC50) (usually the midpoint of the concentration-response curve, whichever way the signal moves) in experiment [1] was 0.874 µM (active); in experiment [2] it was 0.329 µM (active); in experiment [3], 0.537 µM (active); in experiment [4] it was 0.416 µM (active); in [5] it was 0.346 µM (active); in experiment [6], 0.749 µM (active).

`CCC(=O)OCC=Cc1ccccc1`: the outcome in experiment [1], in [2], in experiment [3], in experiment [4], in experiment [5] and in [6] was inactive.

For the compound `C=C(F)C(=O)OC(C(F)(F)F)C(F)(F)F`, the outcome in [1], in experiment [2], in [3], in [4], in experiment [5] and in experiment [6] was inactive.

For the compound `CCCCC(CC)COC(=O)COc1ccc(Cl)cc1C` (stereo unspecified), the AC50 was 0.0137 µM (active) in [7]; 24.2 µM (active) in [10]; 15.7 µM (active) in experiment [11]; 14.1 µM (active) in experiment [14]; 16.3 µM (active) in experiment [15]; 16.4 µM (active) in experiment [16]. In addition, the values for the concentration at half-maximal activity (AC50) in [17] and in [18] were 17.1 µM (active) and 25 µM (active), respectively. Moreover, the call in [8], in experiment [9], in experiment [12] and in experiment [13] was inactive.

On to `O=C(O)C(F)(F)OC(F)(F)C(F)(F)OC(F)(F)C(F)(F)C(F)(F)C(F)(F)F`, for which, in experiment [1], the half-maximal activity concentration (AC50) was 22.1 µM (active). Further, the result in experiment [1], in [2], in experiment [3], in experiment [4], in experiment [5] and in experiment [6] was inactive.

Regarding `O=S(=O)(O)C(F)(F)C(F)(F)OC(F)(F)C(F)(F)F`, the outcome in experiment [1], in [2], in [3], in experiment [4], in experiment [5] and in [6] was inactive.

Turning to `C=C1CC/C=C(\C)CC[C@@H]2[C@@H]1CC2(C)C`, the result in experiment [1], in experiment [2], in experiment [3], in experiment [4], in [5] and in experiment [6] was inactive.

Take `CC(=O)OC(C)(C)C1CC=C(C)CC1` (stereo unspecified): the outcome in experiment [1], in experiment [2], in experiment [3], in experiment [4], in experiment [5] and in [6] was inactive.

For the compound `N#CCCNCCC#N`, the compound was classed as inactive in experiment [10], in [11], in [12], in experiment [13], in experiment [14] and in experiment [15]. For the same compound, the result in experiment [20], in experiment [16], in [17] and in experiment [18] was inactive.

The record behind these values is PubChem BioAssay (EPA / NIEHS).
